Screening results: PubChem BioAssay, National Center for Advancing Translational Sciences (NCATS)
Rows were chosen to be rich in hits. Some 7.1% of all compounds tested hit in one or more screens of this group.
ATXN viability: cell viability loss in ATXN counter-screen. Potency, µM (titrated, usually from 56.7 µM), actives largely listed as cytotoxic. actives 0.49% (n = 400,000). S2 cells (HEK-293 line with an ATXN2-luciferase reporter) viability, CellTiter-Fluor protease fluorescence, 24 h. AID 651635; note: potency is the fitted concentration of half-maximal effect; nearly all actives have a fitted effect of over 40% in size
ATXN2 expr inh: ATXN2 expression inhibition | actives 0.72% (n = 360,000) | Potency, µM (titrated, usually from 57 µM), without a hit: top-dose activity change, negative = inhibition, hits mostly inhibitors | HEK-293 ATXN2-luciferase reporter, luminescence, 24 h; note: potency is the fitted concentration of half-maximal effect; % is set by controls: 0 for no effect and ±100 for the full control effect; nearly all actives have a fitted effect of over 55% in size
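qHTS (up to 57 uM final) was run with 24 h compound exposure of reporter cells at 37 °C. Each well was multiplexed: SteadyGlo luminescence measured ATXN2-luciferase expression after a fluorogenic Gly-Phe-AFC viability readout (25 uM final).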
PINK1 modulator: changes PINK1 expression; PINK1 immunofluorescence, high-content cytometry, 24 h; Potency, µM (series often up to 76.6 µM), for inactives: at the top dose activation (PINK1 increase), hits mostly activators; actives 0.2% (n = 410,000); AID 624263; active = well fitted activation curve with a large enough effect; inconclusive = small, poorly fitted or top-dose-only effect; cell line not stated here; note: potency is the fitted concentration of half-maximal effect; % of control where 0% means no effect; nearly all actives have a fitted effect of over 65% in size
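Cells are seeded, rested 12 hours, then given compound at five concentrations or DMSO for 24 hours. After fixation, blocking and antibody staining, PINK1 amount and mitochondrial localization are scored; CCCP serves as control.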
MCF10A rerep: DNA re-replication induction in MCF 10a cells; MCF 10A DNA re-replication, Hoechst nuclear intensity, 48 h; Potency, µM (highest dose often 46.1 µM), for the others: at the highest dose activity, positive = re-replication, usual class: activators; actives 2.9% (n = 350,000); note: potency is the fitted concentration of half-maximal effect; % of control where 0% means no effect; nearly all actives have a fitted effect of over 50% in size
IL-1B inflam inh: inflammasome signaling inhibition, IL-1 beta readout. activity change, % at 57.5 µM. THP-1 LPS/ATP IL-1B secretion, AlphaLISA, 16 h; stronger effect = lower value. actives 4.7% (n = 360,000); in the data active = activity change below about -50%; inconclusive = mostly about -30% to -49%; note: % is set by controls: 0 for no effect and ±100 for the full control effect
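Secreted IL-1B measured by AlphaLISA bead assay after 16 h compound exposure of THP-1 cells; compounds (final up to 57.5 uM) added 1 h before LPS (250 ng/mL) and ATP (1.25 mM) stimulation; lower signal means less secretion.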
SW480 rereplic: inducers of DNA re-replication in SW480 colon cancer cells | Potency, µM (titrated, usually from 46.1 µM), inactives show top-dose re-replication activation, most hits filed as activators | AID 624297 | actives 1.8% (n = 340,000) | SW480 DNA re-replication, Hoechst DNA content imaging, 48 h; note: potency is the fitted concentration of half-maximal effect; % of control where 0% means no effect; nearly all actives have a fitted effect of over 55% in size
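Image-based DNA-content assay: after two days of treatment, nuclei were labelled with the DNA dye Hoechst and imaged, and hits were compounds raising the count of nuclei showing high fluorescence intensity.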
* = called active by the depositor; i = inactive; u = inconclusive; x = not tested or not shown; ! = not confirmed by another sample; [ ] = dose if it differs, or a comment. Unless noted, calls come from the whole dose curve; as a rule, active = well fitted curve in the direction sought with a large enough effect; inconclusive = small, poorly fitted or top-dose-only effect, or another doubt; inactive = no such curve, though single readings can be large; an effect the other way counts as inactive or inconclusive.

SMILES | ATXN viability | ATXN2 expr inh | PINK1 modulator | MCF10A rerep | IL-1B inflam inh | SW480 rereplic
COc1ccc2nc(C)cc(N/N=C/c3cccc(OC)c3O)c2c1 | x | u | -1% | u | -99* | u
CCOc1ccccc1CN(CCc1ccc2c(c1)OCO2)Cc1cccc(OC)c1OC | i | -29% | u | x | x | x
Cc1nc(C2CCCCC2)c(-c2ccc(S(N)(=O)=O)c(F)c2)o1 | i | 25% | x | x | x | x
CCCn1c(=N)c(C(=O)NCC2CCCO2)cc2c(=O)n3cc(C)ccc3nc21 (stereo unspecified) | x | -11% | 4% | x | x | x
C/C=C/c1ccc(OCCOCCOc2cccc3cccnc23)c(OC)c1 | i | -17% | u | u | 0 | -3%
CSc1nc(N(C)NC(=O)c2ccc(Cl)cc2)c2ccccc2n1 | u | -12% | 4% | u | 0 | 0.58µM*
c1ccc(CNc2nc3ccccc3c3nc(-c4ccccc4)nn23)cc1 | i | 1% | 1% | x | x | x
COc1ccc(/C=C/c2nc(-c3ccccc3O)n[nH]2)cc1OC | u | 43% | 21% | u | -99* | -9%
O=C(Nc1ccccc1N1CCCC1)c1ccc([N+](=O)[O-])o1 | u | u | -2% | 23µM* | -93* | 5.2µM*
CN(C)c1cc[n+](CC(=O)Nc2cc(C(F)(F)F)ccc2Cl)cc1 | i | -1% | 1%[38.3 µM] | u | u | u
CCOC(=O)c1nnc(-c2ccc(C)cc2)nc1Sc1ccccc1Cl | u | u | -3% | 7.3µM* | -97* | -4%
O=C(Nc1nnc(C(F)(F)F)s1)c1ccc(Br)s1 | i | u | u | 19% | -55* | 2%
O=C(NC1CCCCC1)c1ccc(CSc2nc3ccncc3n2Cc2cccc(F)c2)cc1 | u | u | 2% | x | x | x
Cc1ccc(NC(=S)NNC(=O)c2cccc([N+](=O)[O-])c2)cc1Cl | i | x | 35µM* | 19% | -3 | -7%
CCCNC(=O)C1(C)CCN(C(=O)c2ccc3sccc3c2)C1 (stereo unspecified) | i | 0% | 1% | x | 11 | x
CCc1ccccc1NC(=O)CSc1ncc2c(n1)-c1ccccc1N(Cc1ccc(C)cc1)S2(=O)=O | i | 10% | 6% | x | x | x
c1ccc(CNc2ncnc3c2cnn3-c2ccccc2)cc1 | i | 1% | 5% | 9.2µM* | 41 | 13µM*
CCN(CC)C(=O)c1ccc(S(=O)(=O)N2CCC(c3nc4ccccc4s3)CC2)cc1 | i | -22% | 5%[38.3 µM] | u | u | 0%
CCCC(=O)Nc1ccc2c(c1)c1ccccc1n2CC | i | -16% | 3% | 21µM* | -1 | u
Cc1cc(/C=C2/SC(=S)N(c3cccc(Cl)c3)C2=O)c(C)n1-c1cccnc1 | u | -2% | 4% | u | -64* | 0%
CC(C)=CCN1CCN(CCC2=C(C)CCCC2(C)C)CC1CCO (stereo unspecified) | i | -17% | 0% | u | u | -8%
CCOC(=O)c1ccccc1NC(=O)N1CCC(CN2CCCCC2)CC1 | i | -6% | 0% | x | x | x
O=C(NC1CCCCC1)C(c1cccnc1)N(C(=O)CCl)c1ccc(F)cc1 (stereo unspecified) | 6.3µM* | 4µM* | 2% | 18µM* | -103* | 2.1µM*
Clc1ccc(-c2csc3ncnc(Cl)c23)cc1 | i | -23% | 0% | 18µM* | -89* | 21µM*
COC(=O)C1=C(C)N(Cc2ccccc2)C(=NCCc2ccccn2)N[C@H]1c1cccc(F)c1 | u | u | 1% | -3% | -55* | 22%
SMILES | ATXN viability | ATXN2 expr inh | PINK1 modulator | MCF10A rerep | IL-1B inflam inh | SW480 rereplic
CCn1nc(C)cc1C(=O)NCC1Cc2cccc(-c3cccnc3)c2O1 (stereo unspecified) | i | x | 1% | x | x | x
CCCN(CCC)CCCNC(=O)c1cc2c(=O)n(CC)c3ccccc3c2s1 | x | -3% | 3% | u | -63* | u
Cc1cc(Cl)cc(C)c1OCCOCCNCc1ccccc1 | u | x | -2% | 14% | u | 16%
COc1ccc(C(=O)c2[nH]c(N)c(C(=O)NCCc3c[nH]c4ccccc34)c2-c2ccc(Br)cc2)cc1 | i | -6% | 5% | x | -22 | x
CC(C)c1onc(-c2c(Cl)cccc2Cl)c1COc1ccc(C=Cc2cccc(C(=O)O)c2)c(Cl)c1 | x | 44% | x | x | x | x
CCc1ccc2[nH]c(=O)c(CN(CCN(C)C)C(=S)NCc3ccco3)cc2c1 | i | -16% | 0% | -5% | -74* | -4%
O=C(NNC1=Nc2ccccc2SC1)c1ccc(F)cc1 | i | -31% | 4% | 2% | 26 | -6%
CN(C)c1ccc(C=c2c3ccccc3n3c2c2ccccc2[n+]3C)cc1 | u | 6.3µM* | u | u | -66* | 13µM*
Cn1c(=O)c(C(=O)CN2CCCCCC2)c(N)n(Cc2ccccc2)c1=O | i | -9% | -1% | u | 12 | 0%
Cc1cc(Br)ccc1OCCNCc1ccccc1 | i | -2% | 17% | u | u | -4%
CN(NC(=O)c1ccc(Cl)cc1)c1nc(-c2ccccc2)nnc1C(F)(F)F | i | -6% | u | u | 5 | -2%
Cc1ccc(Cn2c(=N)c(C(=O)NCC3CCCO3)cc3c(=O)n4ccccc4nc32)cc1 (stereo unspecified) | u | -21% | 0% | 3.3µM* | -1 | 18µM*
Cc1c(C(=O)NCCSCc2ccco2)cccc1[N+](=O)[O-] | i | 4% | 0% | u | -18 | 0%
Nc1nccc(Oc2ccc(NC(=O)c3c[nH]cc(-c4ccc(F)cc4)c3=O)cc2F)c1Cl | x | 31µM* | x | x | x | x
Cc1nc2ccc(S(=O)(=O)Nc3ccc(-c4nc5cccnc5s4)cc3)cc2s1 | x | 4% | 0% | 6.5µM* | 19 | 14%
CC(=O)N(O)CCCCCNC(=O)CCC(=O)N(O)CCCCCNC(=O)CCC(=O)N(O)CCCCCN | i | u | 0% | u | 60 | 2.5µM*!
CC1(C(=O)N/N=C/c2c(F)c(F)c(F)c(F)c2F)CC1(Cl)Cl (stereo unspecified) | u | u | -3% | u | -100* | u
O=C(c1ccccc1)c1cccc(NC(=O)c2ccc(Br)o2)c1 | i | 56% | 1% | u | -64* | 14%
CC(C)Cn1c(/C=C/c2ccccc2)nc2ccccc21 | i | 86% | 18% | 8% | -66* | 5%
COc1ccc(NC(=O)C2C3C=CC4(O3)C2C(=O)N(CCN2CCCCC2)C4C(=O)NC2CCCC(C)C2C)cc1 (stereo unspecified) | u | -14% | 3% | u | u | 26µM*
O=[N+]([O-])c1ccc(NNC(=S)Nc2ccc(F)cc2)cc1 | u | u | 14µM* | -1% | -59* | -2%
O=C(Cc1nnc(NC(=O)Nc2ccc(F)cc2)s1)Nc1ccccc1 | i | 7% | 1% | 1% | 22 | -5%
CCN(CC)CCNC(=O)c1ccc(NC(=O)c2cn(-c3ccccc3)nc2-c2cccs2)cc1 | x | u | -1% | u | u | u
